Screening results: PubChem, National Center for Advancing Translational Sciences (NCATS)
HepG2 viability = counter-screen for TGF-b inhibitors: cytotoxicity in HepG2 cells; HepG2 CAGA-GFP viability, ATP luminescence, 18 h; Potency, µM (series often up to 46.1 µM), inactives show top-dose activity change, negative = cytotoxicity, usual class: cytotoxic; actives 0.76% (n = 410,000); AID 588856
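HepG2 CAGA-GFP cells (1000/well, DMEM with 1% FBS) received compound, then TGF-beta at 500 pg/mL final, and were incubated 18 hours at 37 degrees C. Viability was read by CellTiter-Glo luminescence. Media-only wells were set as complete cell-killing and DMSO as no toxicity.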
HT1080NT lethal = kills 2HG-producing HT-1080-NT fibrosarcoma cells. HT-1080-NT fibrosarcoma viability, CellTiter-Glo ATP luminescence, 48 h. Potency, µM (highest dose often 46.1 µM), without a hit: at the top dose activity, negative = less viability, most hits filed as cytotoxic. actives 1.6% (n = 360,000). AID 686970;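 note: NT is the 2HG producing partner of a matched IDH1 knockdown line; 0% = DMSO-treated cells and -100% = media-only wells without cells; nearly all actives have a fitted effect of over 55% in size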
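Luminescent CellTiter-Glo readout after 48 hours of compound exposure at 37 degrees C defined viability of HT-1080-NT cells. Activity was normalized to DMSO wells and cell-free media wells; concentration-response curves were fitted and assigned curve classes.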
TGFb SMAD3 inh = blocks TGF-b signaling | Potency, µM (doses to about 46.1 µM), without a hit: at the top dose activity, negative = inhibition, hits mostly inhibitors | HepG2 CAGA-GFP TGF-b/SMAD3 reporter, GFP fluorescence, 18 h; TGF-beta stimulated, 500 pg/mL final | AID 588855 | actives 1.2% (n = 410,000); note: % is set by controls: 0 for no effect and ±100 for the full control effect; nearly all actives have a fitted effect of over 65% in size
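Inhibition was scored as loss of TGF-beta-induced (500 pg/mL final, 18 hours, 37 degrees C) GFP in HEPG2 cells carrying a CAGA-GFP reporter, in DMEM with 1% FBS. Well GFP was summed per cell; Activity was normalised to unstimulated and stimulated DMSO wells, then concentration-response fitting.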
TDP1 cell noCPT = qHTS for Inhibitors of human tyrosyl-DNA phosphodiesterase 1 (TDP1): qHTS in cells in absence of CPT | DT40 Tdp1-/- hTDP1 cells, no CPT, ATP luminescence, 48 h | Potency, µM (highest dose often 46.2 µM), without a hit: at the top dose activity change, negative = growth inhibition, hits mostly inhibitors | actives 15% (n = 420,000); note: % is set by controls: 0 for no effect and ±100 for the full control effect; nearly all actives have a fitted effect of over 55% in size
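Luminescent ATP content (CellTiter-Glo) served as the growth readout. Knockout chicken DT40 cells expressing human TDP1 were exposed to compounds without camptothecin for a minimum 48 hr at 37 °C.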
HT1080 IDH1KD tx = toxicity to HT-1080 IDH1 knockdown cells (counter line). HT-1080 IDH1 knockdown viability, ATP luminescence, 48 h. Potency, µM (series often up to 46.1 µM), without a hit: at the top dose activity, negative = toxicity, most hits filed as cytotoxic. actives 2% (n = 360,000);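 note: 0% = DMSO wells and -100% = cell-free medium wells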
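IDH1KD HT-1080 cells, 750/well, RPMI + 5% FBS; compound pinned after 2 h settling; 48 h, 37 °C; CellTiter-Glo luminescence; % activity normalised to DMSO and no-cell wells; curves fitted, classed by r2 and efficacy.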
DT40 TDP1 CPT = growth inhibition of DT40 Tdp1-/-;hTDP1 cells with camptothecin (screen for TDP1 inhibitors); chicken DT40 Tdp1-/-;hTDP1 cells + 20 nM CPT, ATP luminescence, 48 h; Potency, µM (top dose mostly 46.2 µM), inactives show at the highest dose activity change, negative = growth inhibition, hits mostly inhibitors; actives 12% (n = 420,000); note: % is set by controls: 0 for no effect and ±100 for the full control effect; nearly all actives have a fitted effect of over 55% in size
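Chicken DT40 Tdp1-/- cells stably complemented with human TDP1 were seeded at 400 cells/well in medium containing 20 nM camptothecin, exposed to pin-transferred compounds, and grown at 37 °C for at least 48 hr. Viability was read as ATP luminescence.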
Starred values were filed as active, the others as inactive; [ ] = remark or other dose. Sampled rows, rich in hits. Any-hit rate of the full collection: about 17%. Calls come from the whole dose curve; as a rule, active = well fitted curve in the direction sought with a large enough effect; inconclusive = small, poorly fitted or top-dose-only effect, or another doubt; inactive = no such curve, though single readings can be large; an effect the other way counts as inactive or inconclusive. Potency is the fitted concentration of half-maximal effect.

Screening CN(CC(=O)Nc1ccccc1C(F)(F)F)C(=O)c1ccc2c(=O)n3c(nc2c1)CCC3 returned HepG2 viability -1.7%, HT1080NT lethal -4.1%, TGFb SMAD3 inh -8.8%, TDP1 cell noCPT 1.3%, HT1080 IDH1KD tx -13.6% and DT40 TDP1 CPT -13.9%.
Screening CC(=O)N1CCN(C(=O)c2ccc(-c3ccccc3Cl)o2)CC1 returned HepG2 viability -5.6%, HT1080NT lethal -0.4%, TGFb SMAD3 inh 0.3%, TDP1 cell noCPT -17.8%, HT1080 IDH1KD tx -2.4% and DT40 TDP1 CPT 0.5%.
`NC(CO)c1csc(NC(=O)Nc2cccc(Cl)c2)n1` (stereo not drawn) gave HepG2 viability 1.0%, HT1080NT lethal -19.9%, TGFb SMAD3 inh -3.9%, TDP1 cell noCPT -14.2%, HT1080 IDH1KD tx 2.2% and DT40 TDP1 CPT -6.6%.
`CC(=O)Nc1ccc(C(=O)Nc2cccc(S(=O)(=O)N(C)c3ccccc3)c2)cc1` gave HepG2 viability -20.5%, HT1080NT lethal -4.1%, TGFb SMAD3 inh -14.4%, TDP1 cell noCPT inconclusive, HT1080 IDH1KD tx -12.8% and DT40 TDP1 CPT 18.4µM*.
`Cc1ccccc1Oc1cc(NC(=O)CCCn2nc(C)c([N+](=O)[O-])c2C)cc([N+](=O)[O-])c1` gave HepG2 viability 19.7%, HT1080NT lethal -1.7%, TGFb SMAD3 inh inconclusive, TDP1 cell noCPT inconclusive, HT1080 IDH1KD tx -10.7% and DT40 TDP1 CPT inconclusive.
Screening CCCN(C(=O)c1cnccn1)c1c(N)n(Cc2ccccc2)c(=O)[nH]c1=O returned HepG2 viability 13.3%, HT1080NT lethal 12.2%, TGFb SMAD3 inh -0.7%, TDP1 cell noCPT 16.2%, HT1080 IDH1KD tx 4.0% and DT40 TDP1 CPT 1.3%.
CCOC(=O)[C@]12CCC=C1N(Cc1ccc3c(c1)OCO3)C(=O)[C@H](CC(=O)N1CCC(c3ccccc3)CC1)C2 was read as HT1080NT lethal -19.9%, TDP1 cell noCPT 16.4µM*, HT1080 IDH1KD tx inconclusive and DT40 TDP1 CPT inconclusive.
CC(Nc1ccc(Cl)cc1)c1cc(Cl)ccc1O (stereo not drawn) was read as HepG2 viability -36.8%, HT1080NT lethal inconclusive, TGFb SMAD3 inh inconclusive, TDP1 cell noCPT 18.4µM*, HT1080 IDH1KD tx inconclusive and DT40 TDP1 CPT inconclusive.
COc1cc(Cl)c(C)cc1NC(=O)CSc1cc(-c2ccccc2)nc(C)n1 was read as HepG2 viability -2.7%, TGFb SMAD3 inh -7.9%, TDP1 cell noCPT -17.0% and DT40 TDP1 CPT -20.2%.
For CC1CCN(C(=O)CSc2nnc(-c3cc4ccccc4cc3O)n2Cc2ccco2)CC1 the results were HepG2 viability -19.2%, HT1080NT lethal -2.3%, TGFb SMAD3 inh inconclusive, TDP1 cell noCPT -28.9%, HT1080 IDH1KD tx -6.3% and DT40 TDP1 CPT -25.3%.
For CCNC(=S)N1CCN(c2nc(-c3cccc(OC)c3)cs2)CC1 the results were HepG2 viability -10.7%, HT1080NT lethal -19.3%, TGFb SMAD3 inh inconclusive, TDP1 cell noCPT 14.6µM*, HT1080 IDH1KD tx inconclusive and DT40 TDP1 CPT 10.3µM*.
`CC(C)CCNC(=O)Nc1ccc2c(c1)N(Cc1ccccc1)C(=O)c1ccccc1S2` gave HepG2 viability -23.7%, TDP1 cell noCPT inconclusive and DT40 TDP1 CPT 18.4µM*.
`CCCCCCc1ccc(C(=O)CCN(C)C)cc1` gave TGFb SMAD3 inh -29.4%.
Screening CCn1c(CNc2ccc(C)cc2)nnc1SCC(N)=O returned HepG2 viability 7.7%, HT1080NT lethal 7.3%, TGFb SMAD3 inh -3.9%, TDP1 cell noCPT -10.7%, HT1080 IDH1KD tx 14.6% and DT40 TDP1 CPT -1.5%.
For Cc1cccc(NC(=O)c2sc3nc(-c4cc5ccc(O)cc5oc4=O)[nH]c(=O)c3c2C)c1 the results were HepG2 viability -14.7%, TGFb SMAD3 inh inactive, TDP1 cell noCPT 20.6µM* and DT40 TDP1 CPT 20.6µM*.
O=C(Nc1cccc(C(=O)N2CCN(c3ccccc3F)CC2)c1)c1nsc2ccccc12 was read as HepG2 viability -11.9%, TGFb SMAD3 inh -16.3%, TDP1 cell noCPT inconclusive and DT40 TDP1 CPT inconclusive.
For COc1ccc(Cc2n[nH]c(=S)n2-c2cc(C)ccc2C)cc1OC the results were HepG2 viability -10.5%, HT1080NT lethal 22.7%, TGFb SMAD3 inh 1.2%, TDP1 cell noCPT -5.8%, HT1080 IDH1KD tx 1.2% and DT40 TDP1 CPT -7.8%.
For CCOC(=O)c1ccc(NC(=O)CCc2nc3cccnc3n2Cc2cccs2)cc1 the results were HepG2 viability -41.8%, TGFb SMAD3 inh inconclusive, TDP1 cell noCPT 18.4µM* and DT40 TDP1 CPT inconclusive.
`O=C(Nc1ccc(C(=O)N2CCN(c3ccccc3)CC2)cc1)c1nsc2ccccc12` gave HepG2 viability -37.8%, TGFb SMAD3 inh 27.6%, TDP1 cell noCPT inconclusive and DT40 TDP1 CPT inconclusive.
Screening O=C(COC(=O)C1CC2C=CC1C2)Nc1cccc(S(=O)(=O)N2CCCCCC2)c1 (stereo not drawn) returned HepG2 viability 2.3%, HT1080NT lethal -5.6%, TGFb SMAD3 inh -6.3%, TDP1 cell noCPT inconclusive, HT1080 IDH1KD tx -7.0% and DT40 TDP1 CPT inconclusive.
For COc1ccc(-c2cc(-c3nnc(COC(=O)CC4CC5CCC4C5)o3)c3ccccc3n2)cc1OC (stereo not drawn) the results were HepG2 viability -22.4%, HT1080NT lethal -9.7%, TGFb SMAD3 inh -24.7%, TDP1 cell noCPT 20.6µM*, HT1080 IDH1KD tx -10.9% and DT40 TDP1 CPT 20.6µM*.
For COc1ccc(/C=C2\C=Cc3ccccc32)cc1OC the results were HepG2 viability -17.1%, TGFb SMAD3 inh -17.2%, TDP1 cell noCPT inconclusive and DT40 TDP1 CPT inconclusive.
For Oc1cccc(CN2CCN(c3ncc(Cc4ccccc4)cn3)CC2)c1 the results were HT1080NT lethal -3.3%, TDP1 cell noCPT inconclusive, HT1080 IDH1KD tx -10.3% and DT40 TDP1 CPT inconclusive.
